Experimental data from paper PMC7862700, “An all-to-all approach to the identification of sequence-specific readers for epigenetic DNA modifications on cytosine”.

Columns and labels:
Assay in all cases: DAPPL (digital affinity profiling via proximity ligation, sequencing); 10 mM Tris-HCl pH 7.5, 50 mM NaCl, 1 mM DTT, 4% glycerol, room temperature, 30 min; GST-TFs on glutathione beads, 16-mer random dsDNA library, 0.1% formaldehyde crosslink after washing; high values mean tight binding
FEV = biological target: T1, FEV (Homo sapiens, UniProt Q99581 1-238); conditions: protein: recombinant; tags: N-terminal GST; dsDNA, one strand shown
T1 sequence: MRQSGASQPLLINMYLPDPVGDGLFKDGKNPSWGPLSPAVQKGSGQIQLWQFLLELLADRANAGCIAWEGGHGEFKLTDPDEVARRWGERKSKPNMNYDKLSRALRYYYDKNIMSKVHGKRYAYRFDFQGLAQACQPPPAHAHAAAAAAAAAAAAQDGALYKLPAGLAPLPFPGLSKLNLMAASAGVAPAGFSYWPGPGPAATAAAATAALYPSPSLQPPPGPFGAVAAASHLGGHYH
How it was run: (§1)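 Sequencing on an Illumina NextSeq500 followed washing, crosslinking with 0.1% formaldehyde, proximity ligation (BsaI/T4 ligase, 1 h, 37 °C) and PCR amplification of pools that had been incubated for 30 min at room temperature with 200 nmole of a random double-stranded 16-mer DNA library in Tris/NaCl/DTT/glycerol buffer. Each pool held DNA-barcoded human transcription factors, expressed in yeast as GST fusions and captured on glutathione beads, plus a tag-only sample. Binding signal is a hexamer's read frequency for a factor divided by its frequency in the tag-only sample.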

ETV5 = ETV5 (Homo sapiens, UniProt P41161 1-510); conditions: protein: recombinant; tags: N-terminal GST; dsDNA, one strand shown
ETV5, sequence (P41161 whole entry): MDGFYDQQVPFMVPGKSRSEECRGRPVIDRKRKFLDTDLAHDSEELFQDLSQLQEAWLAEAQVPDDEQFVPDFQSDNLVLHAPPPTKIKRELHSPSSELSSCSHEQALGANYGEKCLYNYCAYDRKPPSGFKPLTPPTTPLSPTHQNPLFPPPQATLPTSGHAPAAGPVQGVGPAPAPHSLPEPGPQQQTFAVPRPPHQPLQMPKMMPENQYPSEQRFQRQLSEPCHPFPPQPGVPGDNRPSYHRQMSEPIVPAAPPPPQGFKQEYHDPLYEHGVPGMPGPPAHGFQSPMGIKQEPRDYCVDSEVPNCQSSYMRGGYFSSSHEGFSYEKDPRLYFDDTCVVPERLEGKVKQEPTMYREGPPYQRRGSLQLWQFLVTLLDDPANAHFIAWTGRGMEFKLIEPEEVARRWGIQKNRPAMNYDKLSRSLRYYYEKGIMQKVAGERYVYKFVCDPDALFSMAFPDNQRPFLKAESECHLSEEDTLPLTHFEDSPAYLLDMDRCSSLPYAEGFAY
How it was run: as §1

HSF1 = HSF1 (Homo sapiens, UniProt Q00613 1-529); conditions: protein: recombinant; tags: N-terminal GST; chain copies: 3; dsDNA, one strand shown
HSF1, sequence (Q00613 whole entry): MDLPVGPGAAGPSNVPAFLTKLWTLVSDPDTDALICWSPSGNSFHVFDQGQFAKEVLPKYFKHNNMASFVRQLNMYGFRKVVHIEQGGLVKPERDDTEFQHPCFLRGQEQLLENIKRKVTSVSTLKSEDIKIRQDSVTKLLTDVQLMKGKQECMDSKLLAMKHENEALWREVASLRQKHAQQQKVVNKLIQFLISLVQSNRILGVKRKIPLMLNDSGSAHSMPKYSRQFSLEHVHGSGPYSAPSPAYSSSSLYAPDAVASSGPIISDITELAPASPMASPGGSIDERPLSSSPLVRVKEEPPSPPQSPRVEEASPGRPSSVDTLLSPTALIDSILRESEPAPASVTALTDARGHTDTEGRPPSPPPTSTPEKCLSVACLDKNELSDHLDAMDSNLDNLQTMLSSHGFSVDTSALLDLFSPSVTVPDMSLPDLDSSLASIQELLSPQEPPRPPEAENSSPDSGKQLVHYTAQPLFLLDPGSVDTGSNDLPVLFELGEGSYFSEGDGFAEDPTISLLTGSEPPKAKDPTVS
How it was run: as §1

SPIC = biological target: T2, SPIC (Homo sapiens, UniProt Q8N5J4 1-248); conditions: protein: recombinant; tags: N-terminal GST; dsDNA, one strand shown
T2 sequence: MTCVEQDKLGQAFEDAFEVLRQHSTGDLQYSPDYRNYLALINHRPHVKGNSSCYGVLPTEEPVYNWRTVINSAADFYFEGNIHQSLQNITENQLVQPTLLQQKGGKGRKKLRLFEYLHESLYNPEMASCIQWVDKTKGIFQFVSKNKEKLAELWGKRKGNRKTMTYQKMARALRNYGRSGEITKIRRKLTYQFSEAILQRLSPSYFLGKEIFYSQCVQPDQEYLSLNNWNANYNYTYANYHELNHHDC
How it was run: as §1

ELF4 = ELF4 (Homo sapiens, UniProt Q99607 1-663); conditions: protein: recombinant; tags: N-terminal GST; dsDNA, one strand shown
ELF4, sequence (Q99607 whole entry): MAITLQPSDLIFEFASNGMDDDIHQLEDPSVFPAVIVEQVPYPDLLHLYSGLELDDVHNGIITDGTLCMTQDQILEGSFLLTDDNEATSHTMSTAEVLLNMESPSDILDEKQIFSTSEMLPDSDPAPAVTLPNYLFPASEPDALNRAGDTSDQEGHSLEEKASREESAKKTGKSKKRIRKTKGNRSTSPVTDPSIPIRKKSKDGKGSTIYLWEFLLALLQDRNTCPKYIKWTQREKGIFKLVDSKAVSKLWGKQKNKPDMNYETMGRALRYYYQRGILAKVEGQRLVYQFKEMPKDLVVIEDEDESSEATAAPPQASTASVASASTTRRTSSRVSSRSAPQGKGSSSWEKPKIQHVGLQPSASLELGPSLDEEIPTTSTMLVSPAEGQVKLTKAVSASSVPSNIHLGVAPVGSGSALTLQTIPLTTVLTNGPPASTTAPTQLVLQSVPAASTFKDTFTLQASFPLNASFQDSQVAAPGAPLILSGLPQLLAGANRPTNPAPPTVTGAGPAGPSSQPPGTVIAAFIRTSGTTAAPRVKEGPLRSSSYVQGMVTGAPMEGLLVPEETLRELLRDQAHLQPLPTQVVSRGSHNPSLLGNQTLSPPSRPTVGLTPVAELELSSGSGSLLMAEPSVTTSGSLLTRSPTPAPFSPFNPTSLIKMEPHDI
How it was run: as §1

ELK4 = biological target: T3, ELK4 (Homo sapiens, UniProt P28324-2 1-405); conditions: protein: recombinant; tags: N-terminal GST; dsDNA, one strand shown
T3 sequence: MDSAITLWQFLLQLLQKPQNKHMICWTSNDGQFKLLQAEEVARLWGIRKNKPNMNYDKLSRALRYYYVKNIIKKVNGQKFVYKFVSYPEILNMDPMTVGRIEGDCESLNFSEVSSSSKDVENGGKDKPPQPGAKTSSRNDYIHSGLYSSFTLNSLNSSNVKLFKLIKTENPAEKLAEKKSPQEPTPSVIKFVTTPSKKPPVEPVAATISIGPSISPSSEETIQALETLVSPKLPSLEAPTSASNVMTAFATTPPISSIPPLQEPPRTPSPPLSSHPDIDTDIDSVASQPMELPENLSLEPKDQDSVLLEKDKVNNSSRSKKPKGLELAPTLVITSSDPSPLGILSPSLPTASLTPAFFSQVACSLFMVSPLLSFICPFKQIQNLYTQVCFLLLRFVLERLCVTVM
How it was run: as §1

ETV2 = biological target: T4, ETV2 (Homo sapiens, UniProt O00321 1-342); conditions: protein: recombinant; tags: N-terminal GST; dsDNA, one strand shown
T4 sequence: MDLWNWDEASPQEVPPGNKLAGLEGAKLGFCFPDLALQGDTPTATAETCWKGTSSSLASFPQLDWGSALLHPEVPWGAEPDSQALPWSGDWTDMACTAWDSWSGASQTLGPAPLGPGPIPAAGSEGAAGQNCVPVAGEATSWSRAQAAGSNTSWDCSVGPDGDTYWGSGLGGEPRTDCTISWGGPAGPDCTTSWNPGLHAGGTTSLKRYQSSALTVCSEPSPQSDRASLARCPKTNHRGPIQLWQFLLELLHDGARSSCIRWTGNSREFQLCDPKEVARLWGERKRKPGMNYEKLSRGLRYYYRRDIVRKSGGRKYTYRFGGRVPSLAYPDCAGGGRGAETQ
How it was run: as §1

ELF3 = biological target: T5, ELF3 (Homo sapiens, UniProt P78545 1-371); conditions: protein: recombinant; tags: N-terminal GST; dsDNA, one strand shown
T5 sequence: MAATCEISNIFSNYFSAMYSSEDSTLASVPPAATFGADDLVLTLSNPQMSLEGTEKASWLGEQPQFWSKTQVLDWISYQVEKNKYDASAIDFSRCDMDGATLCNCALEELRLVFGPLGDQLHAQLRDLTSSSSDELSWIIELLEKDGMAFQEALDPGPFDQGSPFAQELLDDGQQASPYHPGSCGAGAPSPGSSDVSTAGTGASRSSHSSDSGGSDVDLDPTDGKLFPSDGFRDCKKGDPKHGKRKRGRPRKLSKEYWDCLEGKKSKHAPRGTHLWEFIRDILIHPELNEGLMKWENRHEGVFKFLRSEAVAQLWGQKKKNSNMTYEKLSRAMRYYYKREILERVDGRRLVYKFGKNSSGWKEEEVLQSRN
How it was run: as §1

CRX = CRX (Homo sapiens, UniProt O43186 1-299); conditions: protein: recombinant; tags: N-terminal GST; dsDNA, one strand shown
CRX, sequence (O43186 whole entry): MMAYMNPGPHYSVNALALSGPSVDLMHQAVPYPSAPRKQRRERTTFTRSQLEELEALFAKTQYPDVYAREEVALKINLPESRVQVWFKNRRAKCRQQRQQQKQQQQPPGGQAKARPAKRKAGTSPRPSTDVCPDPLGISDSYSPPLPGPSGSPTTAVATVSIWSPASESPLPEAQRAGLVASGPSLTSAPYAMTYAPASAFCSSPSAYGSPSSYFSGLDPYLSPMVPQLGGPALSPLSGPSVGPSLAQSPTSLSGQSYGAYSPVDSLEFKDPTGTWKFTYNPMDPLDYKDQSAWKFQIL
How it was run: as §1

ETV1 = ETV1 (Homo sapiens, UniProt P50549 1-477); conditions: protein: recombinant; tags: N-terminal GST; dsDNA, one strand shown
ETV1, sequence (P50549 whole entry): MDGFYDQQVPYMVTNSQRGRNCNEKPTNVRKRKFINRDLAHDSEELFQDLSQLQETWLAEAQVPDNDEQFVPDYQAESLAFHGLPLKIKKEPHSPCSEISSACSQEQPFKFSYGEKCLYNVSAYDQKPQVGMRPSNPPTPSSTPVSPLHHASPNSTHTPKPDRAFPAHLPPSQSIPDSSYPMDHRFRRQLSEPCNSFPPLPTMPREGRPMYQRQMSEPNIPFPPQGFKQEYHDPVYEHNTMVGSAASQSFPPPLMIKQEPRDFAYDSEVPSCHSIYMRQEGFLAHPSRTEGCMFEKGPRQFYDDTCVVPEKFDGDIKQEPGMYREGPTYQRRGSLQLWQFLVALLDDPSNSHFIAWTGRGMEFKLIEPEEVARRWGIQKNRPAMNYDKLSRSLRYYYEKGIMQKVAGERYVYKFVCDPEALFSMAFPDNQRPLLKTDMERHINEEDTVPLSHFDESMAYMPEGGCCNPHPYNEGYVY
How it was run: as §1

ERF = biological target: T6, ERF (Homo sapiens, UniProt P50548 1-548); conditions: protein: recombinant; tags: N-terminal GST; dsDNA, one strand shown
T6 sequence: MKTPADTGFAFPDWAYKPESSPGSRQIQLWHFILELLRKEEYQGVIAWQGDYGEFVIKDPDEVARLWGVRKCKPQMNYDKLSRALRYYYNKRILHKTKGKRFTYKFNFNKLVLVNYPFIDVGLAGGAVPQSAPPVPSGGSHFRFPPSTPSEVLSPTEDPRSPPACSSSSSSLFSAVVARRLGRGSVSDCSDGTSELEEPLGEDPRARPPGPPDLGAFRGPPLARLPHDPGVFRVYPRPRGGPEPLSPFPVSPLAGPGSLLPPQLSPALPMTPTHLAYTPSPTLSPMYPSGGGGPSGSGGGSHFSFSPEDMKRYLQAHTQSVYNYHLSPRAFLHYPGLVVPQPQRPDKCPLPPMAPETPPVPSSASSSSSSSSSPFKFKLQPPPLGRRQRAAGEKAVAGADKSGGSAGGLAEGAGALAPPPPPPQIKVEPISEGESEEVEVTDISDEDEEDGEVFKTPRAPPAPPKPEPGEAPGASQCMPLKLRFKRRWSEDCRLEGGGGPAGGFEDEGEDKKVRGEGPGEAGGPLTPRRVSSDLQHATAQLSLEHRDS
How it was run: as §1

ETV3L = biological target: T7, ETV3L (Homo sapiens, UniProt Q6ZN32 1-361); conditions: protein: recombinant; tags: N-terminal GST; dsDNA, one strand shown
T7 sequence: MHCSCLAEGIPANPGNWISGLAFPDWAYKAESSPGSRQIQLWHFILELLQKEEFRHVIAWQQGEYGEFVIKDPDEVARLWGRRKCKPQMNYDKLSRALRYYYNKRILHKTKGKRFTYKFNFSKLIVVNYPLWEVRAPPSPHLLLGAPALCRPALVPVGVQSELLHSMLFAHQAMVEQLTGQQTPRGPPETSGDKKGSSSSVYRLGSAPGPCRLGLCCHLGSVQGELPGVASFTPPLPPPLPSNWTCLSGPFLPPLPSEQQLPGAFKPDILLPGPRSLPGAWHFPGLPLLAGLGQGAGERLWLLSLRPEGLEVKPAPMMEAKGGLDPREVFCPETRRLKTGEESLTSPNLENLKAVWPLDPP
How it was run: as §1

ETS2 = biological target: T8, ETS2 (Homo sapiens, UniProt P15036 1-469); conditions: protein: recombinant; tags: N-terminal GST; dsDNA, one strand shown
T8 sequence: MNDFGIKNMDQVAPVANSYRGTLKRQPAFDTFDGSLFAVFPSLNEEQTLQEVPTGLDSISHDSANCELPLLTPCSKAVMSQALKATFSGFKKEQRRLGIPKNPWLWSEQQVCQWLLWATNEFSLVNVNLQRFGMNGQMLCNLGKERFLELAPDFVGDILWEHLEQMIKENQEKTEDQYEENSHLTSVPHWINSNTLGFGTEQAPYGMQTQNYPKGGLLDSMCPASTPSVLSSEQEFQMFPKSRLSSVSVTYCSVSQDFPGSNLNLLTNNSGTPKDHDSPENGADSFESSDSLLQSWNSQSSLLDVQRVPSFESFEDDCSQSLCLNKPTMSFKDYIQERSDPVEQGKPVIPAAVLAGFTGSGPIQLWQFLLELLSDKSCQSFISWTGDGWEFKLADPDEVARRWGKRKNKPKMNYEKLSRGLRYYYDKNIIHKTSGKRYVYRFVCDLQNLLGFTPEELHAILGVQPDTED
How it was run: as §1

SPDEF = biological target: T9, SPDEF (Homo sapiens, UniProt O95238 1-335); conditions: protein: recombinant; tags: N-terminal GST; dsDNA, one strand shown
T9 sequence: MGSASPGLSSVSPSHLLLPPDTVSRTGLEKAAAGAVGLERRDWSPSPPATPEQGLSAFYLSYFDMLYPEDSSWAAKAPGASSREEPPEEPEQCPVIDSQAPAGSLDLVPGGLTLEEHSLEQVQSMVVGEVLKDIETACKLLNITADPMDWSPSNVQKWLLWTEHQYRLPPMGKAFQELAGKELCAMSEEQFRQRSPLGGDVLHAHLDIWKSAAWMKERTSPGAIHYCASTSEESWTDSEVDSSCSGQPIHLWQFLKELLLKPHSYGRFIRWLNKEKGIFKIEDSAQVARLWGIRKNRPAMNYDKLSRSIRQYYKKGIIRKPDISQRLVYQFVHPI
How it was run: as §1

ETV7 = biological target: T10, ETV7 (Homo sapiens, UniProt Q9Y603 1-341); conditions: protein: recombinant; tags: N-terminal GST; dsDNA, one strand shown
T10 sequence: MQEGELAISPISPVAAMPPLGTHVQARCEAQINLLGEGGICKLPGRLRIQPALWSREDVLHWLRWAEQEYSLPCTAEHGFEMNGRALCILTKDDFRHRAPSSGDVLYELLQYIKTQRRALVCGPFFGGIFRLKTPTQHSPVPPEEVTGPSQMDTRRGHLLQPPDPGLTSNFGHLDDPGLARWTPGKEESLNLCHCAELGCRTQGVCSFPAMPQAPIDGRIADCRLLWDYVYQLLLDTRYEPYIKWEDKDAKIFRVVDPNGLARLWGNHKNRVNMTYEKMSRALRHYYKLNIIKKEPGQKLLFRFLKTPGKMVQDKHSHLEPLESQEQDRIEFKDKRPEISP
How it was run: as §1

ELF5 = biological target: T11, ELF5 (Homo sapiens, UniProt Q9UKW6-2 1-255); conditions: protein: recombinant; tags: N-terminal GST; dsDNA, one strand shown
T11 sequence: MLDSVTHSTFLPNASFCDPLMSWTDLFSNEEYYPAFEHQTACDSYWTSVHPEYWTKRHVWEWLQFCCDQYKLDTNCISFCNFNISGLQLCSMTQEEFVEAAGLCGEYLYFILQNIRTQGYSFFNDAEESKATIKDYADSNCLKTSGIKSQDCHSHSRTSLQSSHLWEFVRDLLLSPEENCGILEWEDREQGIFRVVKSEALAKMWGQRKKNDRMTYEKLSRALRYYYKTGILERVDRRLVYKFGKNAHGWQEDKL
How it was run: as §1

ETV3 = biological target: T12, ETV3 (Homo sapiens, UniProt P41162-2 1-143); conditions: protein: recombinant; tags: N-terminal GST; dsDNA, one strand shown
T12 sequence: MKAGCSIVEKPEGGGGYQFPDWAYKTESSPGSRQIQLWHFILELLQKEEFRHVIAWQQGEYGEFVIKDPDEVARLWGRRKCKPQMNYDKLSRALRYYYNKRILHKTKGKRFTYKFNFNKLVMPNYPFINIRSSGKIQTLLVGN
How it was run: as §1

ETV6 = ETV6 (Homo sapiens, UniProt P41212 1-452); conditions: protein: recombinant; tags: N-terminal GST; dsDNA, one strand shown
ETV6, sequence (P41212 whole entry): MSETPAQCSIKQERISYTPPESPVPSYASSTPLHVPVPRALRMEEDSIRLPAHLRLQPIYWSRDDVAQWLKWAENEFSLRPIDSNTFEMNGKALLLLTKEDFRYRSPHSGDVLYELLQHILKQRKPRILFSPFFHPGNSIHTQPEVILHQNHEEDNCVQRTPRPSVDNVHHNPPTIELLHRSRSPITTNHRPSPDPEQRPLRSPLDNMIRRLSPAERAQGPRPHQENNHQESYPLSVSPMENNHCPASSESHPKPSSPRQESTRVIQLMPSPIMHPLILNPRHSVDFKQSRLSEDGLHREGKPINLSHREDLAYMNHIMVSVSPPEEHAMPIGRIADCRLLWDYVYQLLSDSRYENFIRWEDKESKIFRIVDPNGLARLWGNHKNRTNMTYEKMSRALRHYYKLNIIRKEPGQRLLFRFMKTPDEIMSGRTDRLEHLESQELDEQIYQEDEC
How it was run: as §1

CCCACG
binding signal (FEV): 1.13 fold enrichment (6-mer frequency, TF over GST control)
binding signal (ETV5): 1.22 fold enrichment (6-mer frequency, TF over GST control)
binding signal (HSF1): 1.01 fold enrichment (6-mer frequency, TF over GST control)
binding signal (SPIC): 1.22 fold enrichment (6-mer frequency, TF over GST control)
binding signal (ELF4): 1.27 fold enrichment (6-mer frequency, TF over GST control)
binding signal (ELK4): 1.25 fold enrichment (6-mer frequency, TF over GST control)
binding signal (ETV2): 1.01 fold enrichment (6-mer frequency, TF over GST control)
binding signal (ELF3): 1.21 fold enrichment (6-mer frequency, TF over GST control)
binding signal (CRX): 1 fold enrichment (6-mer frequency, TF over GST control)
binding signal (ETV1): 1.06 fold enrichment (6-mer frequency, TF over GST control)
binding signal (ERF): 1.13 fold enrichment (6-mer frequency, TF over GST control)
binding signal (ETV3L): 1.05 fold enrichment (6-mer frequency, TF over GST control)
binding signal (ETS2): 1.17 fold enrichment (6-mer frequency, TF over GST control)
binding signal (SPDEF): 1.05 fold enrichment (6-mer frequency, TF over GST control)
binding signal (ETV7): 1.18 fold enrichment (6-mer frequency, TF over GST control)
binding signal (ELF5): 1.15 fold enrichment (6-mer frequency, TF over GST control)
binding signal (ETV3): 1.11 fold enrichment (6-mer frequency, TF over GST control)
binding signal (ETV6): 1.09 fold enrichment (6-mer frequency, TF over GST control)
